NALP1 inh = NALP1 inflammasome inhibitors in reconstituted yeast, colorimetric, S. cerevisiae, triplicate retest; S. cerevisiae NALP1/ASC/caspase-1 growth, X-gal OD620, 72 h; inhibition, % at 10 µM; 0.61% of 280,000 active; AID 2071, 2009; in the data active = inhibition mostly above about 24%, no sharp cut-off; inactive = mostly below about 32%
APOBEC3G inh = APOBEC3G DNA deaminase inhibitors, primary screen, biochemical, fluorescence, single-stranded DNA substrate, uHTS | DNA dC->dU-editing enzyme APOBEC-3G (Homo sapiens), Q9HC16 | 0.28% of 330,000 active | inhibition, % at 20 µM | AID 493012, 2011 | recombinant A3G, ssDNA deamination FAM/TAMRA fluorescence;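 active = inhibition of at least 40% at 20 µM, with no more than 30% in the related APOBEC3A deaminase screen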
Target sequence (Q9HC16 whole entry, looked up): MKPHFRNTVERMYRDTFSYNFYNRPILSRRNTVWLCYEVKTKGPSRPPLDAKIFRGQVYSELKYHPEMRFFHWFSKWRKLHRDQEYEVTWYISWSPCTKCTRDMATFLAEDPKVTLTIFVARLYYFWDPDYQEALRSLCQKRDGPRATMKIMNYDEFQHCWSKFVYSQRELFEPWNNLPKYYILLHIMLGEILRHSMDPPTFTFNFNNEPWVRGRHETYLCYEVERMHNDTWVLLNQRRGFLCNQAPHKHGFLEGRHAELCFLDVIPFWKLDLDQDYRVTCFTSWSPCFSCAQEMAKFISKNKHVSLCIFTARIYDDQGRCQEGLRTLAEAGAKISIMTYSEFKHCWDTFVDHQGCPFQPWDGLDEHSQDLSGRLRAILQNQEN
Fh CTSL1 inh = Fasciola hepatica cathepsin L1 inhibitors, primary screen, counter-screen for PFM18AAP inhibitor project, biochemical, QFRET, fluorogenic peptide substrate; recombinant F. hepatica cathepsin L1, Z-Leu-Arg-MCA fluorescence; inhibition, % at 5.96 µM; 0.49% of 300,000 active;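 active = inhibition above the mean of all tested compounds plus 3 SD, set per screening campaign, cut at about 17% in these data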
A3A deaminase = APOBEC3A ssDNA deaminase inhibitors, primary screen, selectivity assay for APOBEC3G inhibitor project, biochemical, FAM/TAMRA oligo cleavage fluorescence; 0.41% of 330,000 active; inhibition, % at 20 µM; recombinant A3A, FAM/TAMRA ssDNA deamination fluorescence; AID 493011, 2011; DNA dC->dU-editing enzyme APOBEC-3A (Homo sapiens), P31941;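 active = at least 40% inhibition at 20 µM here, with at most 30% in a related deaminase screen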
Target sequence (P31941 whole entry, looked up): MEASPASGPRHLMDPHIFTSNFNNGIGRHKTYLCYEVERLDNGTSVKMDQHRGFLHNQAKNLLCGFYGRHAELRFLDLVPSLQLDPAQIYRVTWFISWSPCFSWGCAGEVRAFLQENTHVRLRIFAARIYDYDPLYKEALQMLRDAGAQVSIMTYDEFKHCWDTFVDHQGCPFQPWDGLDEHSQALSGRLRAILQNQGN
HGIII-sPLA2 inh = human group III sPLA2 inhibitors, primary screen, biochemical, QFRET, BODIPY PC-A2 liposome substrate; Group 3 secretory phospholipase A2 (Homo sapiens), Q9NZ20; QFRET BODIPY PC-A2 liposome hydrolysis, fluorescence; inhibition, % at 12.2 µM; 0.56% of 370,000 active;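 active = inhibition above mean plus 3 SD of compounds lying within the high and low control bounds, cut at about 19% in these data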
sPLA2 confirm = human group III sPLA2 inhibitors, confirmation, biochemical, QFRET, triplicate; recombinant hGIII-sPLA2, BODIPY PC-A2 QFRET fluorescence; 34% of 2,000 active; inhibition, % at 12.2 µM; shares compounds with HGIII-sPLA2 inh;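 active = mean inhibition across triplicates above the hit cutoff set in the earlier primary screen, cut at about 19% in these data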
BODIPY interf = 535nm fluorescence optical interference, confirmation, artefact control for HGIII-sPLA2 inhibitor project, biochemical, QFRET; shares compounds with HGIII-sPLA2 inh; inhibition, % at 12.2 µM; BODIPY FL product fluorescence interference; 8.5% of 2,000 active;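 active = average inhibition above the solvent-only control mean plus 3 SD, cut at about 6% in these data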
535nm interf DR = 535nm fluorescence optical interference, dose response, artefact control for HGIII-sPLA2 inhibitor project, biochemical, QFRET | shares compounds with HGIII-sPLA2 inh | BODIPY FL product fluorescence interference, cell-free | IC50, µM | 240 tested, under 10 active | AID 743455, 2014;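 active = IC50 at or below 10 µM; inactive = IC50 above 10 µM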
Each line names hits and unclear results; the compound was inactive in the other large screens (follow-up assays come after a bar, where shown). A selection: hits, their analogues and other compounds. The true share with any hit is near 2%.

C/C(=N\NC(=O)c1nnn(-c2nonc2N)c1CN(C)c1ccccc1)c1ccccc1O	HGIII-sPLA2 inh 24 | sPLA2 confirm 33 | BODIPY interf inactive | 535nm interf DR inactive
O=C(Nc1ccc(Br)cc1)OC1CC2CC1[C@H]1CCCCN1[C@H]2Cc1ccccc1 (some centres undefined)	none (no result: NALP1 inh, APOBEC3G inh, Fh CTSL1 inh, A3A deaminase)
Cc1cccc(NC(=O)c2ccc(NC(=O)c3ccccc3Br)cc2)c1	none
COCO[C@@H]1CC(CO)=C[C@H]2OCO[C@H]21	none (no result: NALP1 inh, APOBEC3G inh, Fh CTSL1 inh, A3A deaminase)
C#CC[N+](C)(C)CCCCCCCCCC	HGIII-sPLA2 inh 19.3 | sPLA2 confirm inactive | BODIPY interf inactive
COc1ccc(NC(=O)c2cc(-c3cc(C)ccc3O)n[nH]2)cc1Cl	HGIII-sPLA2 inh 20 | sPLA2 confirm inactive | BODIPY interf inactive
COCc1ccc(C(=O)Nc2ccccc2C(=O)NCc2cccnc2)cc1	none
CCOC(=O)[C@@]12CCCC3=C1N(CCC3)C(=O)[C@H]2CC(=O)NCc1ccc(C)o1	none (no result: NALP1 inh, APOBEC3G inh, Fh CTSL1 inh, A3A deaminase)
Cc1occc1C(=O)NNC(=S)Nc1ccccc1C(F)(F)F	HGIII-sPLA2 inh 21.4 | sPLA2 confirm 26.6 | BODIPY interf inactive
CN(C)C(=O)OCC1COc2ccccc2O1 (centres undefined)	HGIII-sPLA2 inh 21 | sPLA2 confirm inactive | BODIPY interf inactive
COc1ccc2c(c1)CN1CN(Cc3ccc(F)cc3)S(=O)(=O)CC21 (centres undefined)	none (no result: NALP1 inh, APOBEC3G inh, Fh CTSL1 inh, A3A deaminase)
CCCCCCCCN1C(=O)[C@@H](CC(=O)NCc2ccccc2)C[C@@]2(C(=O)OC)C1=C[C@H](COCc1ccccc1)O[C@@H]2C	none (no result: NALP1 inh, APOBEC3G inh, Fh CTSL1 inh, A3A deaminase)
CN(C)/C=C1/N=C(c2ccccc2)OC1=O	none
C/C=C(\C)C(=O)Nc1cccc(C2=NOC3(C2)C[C@@H](C(N)=O)N(C(=O)/C(C)=C/C)C3)c1 (some centres undefined)	none (no result: NALP1 inh)
Cc1cccc(NC(=S)NNC(=O)c2ccc3c(c2)OCO3)c1	HGIII-sPLA2 inh 22.9 | sPLA2 confirm 42.9 | BODIPY interf inactive | 535nm interf DR inactive
Cc1cccc(-c2cccc3c4c([nH]c23)[C@@H]2C[C@H](N(C)C(=O)c3cccc(Cl)c3)[C@H]([C@H](C)O)CN2CC4)c1	none (no result: NALP1 inh, APOBEC3G inh, Fh CTSL1 inh, A3A deaminase)
Brc1ccc2c(c1)C(c1cccs1)=NNC(c1cccnc1)=N2	none
Cc1cccc(NC(=S)NNC(=O)c2ccccc2Br)c1	HGIII-sPLA2 inh 31.1 | sPLA2 confirm 25.8 | BODIPY interf inactive
Cc1ccc2c(c1)c1c3n2CCNC3CCC1 (centres undefined)	HGIII-sPLA2 inh 27 | sPLA2 confirm 32 | BODIPY interf inactive | 535nm interf DR inactive
CN(C)c1ccc(NC(=O)CN2CCN(CC(=O)Nc3ccc(F)cc3)CC2)cc1	none
CCc1cc2c(NCc3ccco3)ncnc2s1	none
Clc1cccc(C[n+]2cc(-c3ccccc3)n3c2CCC3)c1	HGIII-sPLA2 inh 19 | sPLA2 confirm inactive | BODIPY interf inactive
COc1ccccc1NC(=S)NNC(=O)c1ccccc1Br	HGIII-sPLA2 inh 22.1 | sPLA2 confirm inactive | BODIPY interf inactive
COc1ccc(N2CCN(CCCNC(=O)CCOC(C)(C)C)CC2)cc1	none (no result: NALP1 inh, APOBEC3G inh, Fh CTSL1 inh, A3A deaminase)
O=C(c1cc([N+](=O)[O-])ccc1N1CCOCC1)N1CCCCC1	none
N#Cc1cc(NC2CCCC2)c([N+](=O)[O-])cc1C#N	HGIII-sPLA2 inh 25 | sPLA2 confirm inactive | BODIPY interf inactive
O=C(OCc1cc(=O)n2c(n1)sc1ccccc12)c1cccc(O)c1	none
CCC(C)NC(=O)CSc1nnc(-c2cc(OC)c(OC)c(OC)c2)o1 (centres undefined)	none (no result: NALP1 inh, APOBEC3G inh, Fh CTSL1 inh, A3A deaminase)
O=C(CNC1CCCC1)Nc1cc(Cl)ccc1[N+](=O)[O-]	NALP1 inh 45, HGIII-sPLA2 inh 21 | sPLA2 confirm inactive | BODIPY interf inactive
C=CCn1c(COc2ccc(C)cc2)nnc1SCC(=O)Nc1cc(Cl)cc(Cl)c1	none (no result: NALP1 inh, APOBEC3G inh, Fh CTSL1 inh, A3A deaminase)
CC[C@@H]1/C(=C/c2ccccc2)N2C(=O)C[C@@H](c3ccccc3)N=C2N1Cc1ccc(OC)cc1OC	none (no result: NALP1 inh, APOBEC3G inh, Fh CTSL1 inh, A3A deaminase)
CCCCCC[N+](C)(C)CC/C=C1/c2ccccc2Sc2ccc(Cl)cc21	HGIII-sPLA2 inh 19 | sPLA2 confirm inactive | BODIPY interf inactive
CS(=O)(=O)N1CCCC(C(=O)NCc2cccs2)C1 (centres undefined)	HGIII-sPLA2 inh 20 | sPLA2 confirm inactive | BODIPY interf inactive
Clc1ccc(N=NN2CCOCC2)cc1	HGIII-sPLA2 inh 19 | sPLA2 confirm inactive | BODIPY interf inactive
Cc1ccc(-c2cc(C(=O)O)n[nH]2)s1	none
O=C(C1=C[C@@H](c2csc3ccccc23)C[C@@H](OCCCCO)O1)N1CCN(Cc2ccc3c(c2)OCO3)CC1	none
O=C(Nc1cccnc1N1CCOCC1)c1cccs1	HGIII-sPLA2 inh 22 | sPLA2 confirm inactive | BODIPY interf inactive
CCOc1nc(Nc2ccc([N+](=O)[O-])cc2)nc(NC(C)(C)C)n1	HGIII-sPLA2 inh 20.9 | sPLA2 confirm inactive | BODIPY interf inactive
O=C(Nc1ccc(N2CCOCC2)nc1)c1cccs1	none
CN(C)CC/C=C1/c2ccccc2Sc2ccc(Cl)cc21	none
CCOC(=O)C(C)CC(C)C(=O)N1CCOCCOCCN(C(=O)C(C)CC(C)C(=O)OCC)CCOCC1 (centres undefined)	none
CCc1cnc(Nc2nc(C(N)c3ccccc3Cl)cs2)nc1 (centres undefined)	HGIII-sPLA2 inh 26.5 (no result: NALP1 inh, APOBEC3G inh, Fh CTSL1 inh, A3A deaminase) | sPLA2 confirm inactive | BODIPY interf inactive
COCCCNC(=O)CSc1ccsc1[N+](=O)[O-]	none
C[C@@H]1CN([C@H](C)CO)C(=O)CCCn2nncc2CO[C@H]1CN(C)C(=O)Nc1cccc(Oc2ccccn2)c1	HGIII-sPLA2 inh 20 (no result: NALP1 inh, APOBEC3G inh, Fh CTSL1 inh, A3A deaminase) | sPLA2 confirm inactive | BODIPY interf inactive
Cn1c(SCC(=O)NC(C)(C)C)nnc1-c1cnccn1	none
CCCCCn1c(=NC(=O)c2cccnc2)c(C#N)cc2c(=O)n3cccc(C)c3nc21	HGIII-sPLA2 inh 19.7 (no result: NALP1 inh) | sPLA2 confirm inactive | BODIPY interf inactive

Screens: PubChem BioAssay, several laboratories
